Measured values from the supplement of paper PMC6555819.

Key:
Test in all cases: PBM binding z-score (relative to random genomic background probes); higher = stronger binding; sequences stand for … in GC…GCGATTGACAGCGTAGAATGAAGG
[1] = test system: FXR:RXRa (NR concentration 270 nM, RXRa partner concentration 90 nM)
How it was run: (§1)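 Each nuclear receptor dimer, without ligand, was incubated for 1 h on custom Agilent 4×180K protein-binding microarrays. Binding was detected with antibodies against each partner (one per run), and scanned fluorescence was regression-normalized. The binding z-scores are referenced to random human genomic background probes.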

[2] = test system: LXRa:RXRa (NR concentration 270 nM, RXRa partner concentration 90 nM)
How it was run: as §1

[3] = test system: LXRa homodimer (NR concentration 270 nM)
How it was run: as §1

[4] = test system: LXRb:RXRa (NR concentration 270 nM, RXRa partner concentration 90 nM)
How it was run: as §1

[5] = test system: LXRb homodimer (NR concentration 270 nM)
How it was run: as §1

[6] = test system: PPARa:RXRa (NR concentration 270 nM, RXRa partner concentration 90 nM)
How it was run: as §1

[7] = test system: PPARg:RXRa (NR concentration 180 nM, RXRa partner concentration 90 nM)
How it was run: as §1

[8] = test system: PPARg:RXRa 270nM:90nM, anti-RXR (NR concentration 270 nM, RXRa partner concentration 90 nM)
How it was run: as §1

[9] = test system: PPARg:RXRa 30nM:10nM, anti-RXR (NR concentration 30 nM, RXRa partner concentration 10 nM)
How it was run: as §1

[10] = test system: PPARg:RXRa 90nM:30nM, anti-RXR (NR concentration 90 nM, RXRa partner concentration 30 nM)
How it was run: as §1

| Sequence | PBM binding z-score [1] | PBM binding z-score [2] | PBM binding z-score [3] | PBM binding z-score [4] | PBM binding z-score [5] | PBM binding z-score [6] | PBM binding z-score [7] | PBM binding z-score [8] | PBM binding z-score [9] | PBM binding z-score [10] |
| --- | --- | --- | --- | --- | --- | --- | --- | --- | --- | --- |
| CCAGATAGGTGAGAAGGTAACTCAGCCTCGATTA | -0.0268 | 0.168 | 0.00136 | 0.105 | -0.314 | 1.14 | 1.1 | 2.3 | 0.791 | 1.76 |
| CCTAGTTGGTCAGGAGCTCACACACCGGATATGA | -0.0186 | -0.0451 | 0.119 | -0.266 | 0.143 | -0.0186 | 0.636 | 0.361 | -0.291 | -0.0665 |
| TCATATAGGTAATACAGGTGAAAGACGGCATCTA | 1.16 | 1.28 | 0.842 | 0.947 | 0.0154 | 1.94 | 1.92 | 2.73 | 4.26 | 3.41 |
| TCATATAGGTAAATGCTAGGTTAAAGTCCGATCT | 1.18 | 1.82 | 1.14 | 1.05 | 0.0487 | 1.7 | 0.987 | 2.22 | 3.48 | 2.87 |
| TCATGTAGGTAATACAGGTGAAAGTCGGCATCTA | 0.0966 | 0.506 | 0.125 | 0.469 | -0.485 | 1.63 | 1.15 | 1.94 | 2.84 | 2.25 |
| CCTGCTAGGTCAATGGTAAGCTAAAGCAGCTCGC | 2.96 | 2.11 | -0.107 | 1.19 | -0.205 | 2.84 | 2.52 | 2.98 | 0.395 | 2.09 |
| ATCTTTAGGTAAAGATAGTTCAGTGAATGCAAAT | 0.178 | 4.41 | 0.491 | 0.995 | 0.495 | 0.508 | 0.63 | 0.465 | 0.338 | 0.506 |
| TCGAGTAGGTTGGTCGGGGCATTCAGCCAACATA | 0.0024 | -0.387 | -0.443 | -0.0412 | -0.299 | 0.0379 | -0.696 | 0.116 | 0.981 | 0.513 |
| AGAACGAGGGCAGTGAGTTGATAGCACGGGTGGC | -0.476 | -0.6 | -0.882 | -0.705 | -0.698 | 0.144 | 0.647 | -0.0577 | -0.624 | -0.408 |
| CGTCAGAGTTCAACTAAGGTAACGTAAAGCACGC | 6.8 | 5.7 | 3.39 | 3.95 | 1.39 | 4.78 | 3.46 | 3.98 | 1.19 | 2.53 |
| CCTAGTTCGTCAGGAGGTCACACACCGGATATGA | 3.66 | 4.1 | 2.37 | 3.64 | 1.22 | 4.28 | 2.29 | 3.03 | 1.04 | 2.19 |
| AATACAGGGTCATCCTAGGCCAGAGTACGCACAG | 7.59 | 6.64 | 3.26 | 5.25 | 1.72 | 6.4 | 6.74 | 5.93 | 2.82 | 4.48 |
| TCTTGTAGATCAACAGGAGGTTATGAAAGATCGA | 0.335 | 1.2 | 0.215 | 0.914 | -0.0997 | 1.2 | 0.228 | 1.25 | 2.43 | 1.78 |
